The record followed here is PubChem BioAssay (Tox21).

Records with an inconclusive call do not appear. Entries that show only a call come without a potency. Unmarked numbers belong to inactive results. Active and inactive are the calls of the source. The call rests on the fitted dose curve.

For this assay, the target named is Beta-2 adrenergic receptor (Homo sapiens) (UniProt P07550). Briefly: Adrenergic beta2 receptor (ADRB2) small molecule agonists, cell-based qHTS assay (AID 1963593).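 Further: CHO cells stably overexpressing human ADRB2.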 The following applies: CHO-ADRB2 cells, cAMP HTRF, 30 min; series mostly up to 92.4 µM. An outline of the steps: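 CHO cells stably over-expressing ADRB2 were plated overnight at 37C, then dosed with compounds plus a stimulation mix containing 100uM IBMX and 25uM Ro-20-1724 for 0.5hr at room temperature. cAMP was measured by HTRF competition, 1hr.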
Beta-2 adrenergic receptor (Homo sapiens), sequence (P07550 whole entry, looked up): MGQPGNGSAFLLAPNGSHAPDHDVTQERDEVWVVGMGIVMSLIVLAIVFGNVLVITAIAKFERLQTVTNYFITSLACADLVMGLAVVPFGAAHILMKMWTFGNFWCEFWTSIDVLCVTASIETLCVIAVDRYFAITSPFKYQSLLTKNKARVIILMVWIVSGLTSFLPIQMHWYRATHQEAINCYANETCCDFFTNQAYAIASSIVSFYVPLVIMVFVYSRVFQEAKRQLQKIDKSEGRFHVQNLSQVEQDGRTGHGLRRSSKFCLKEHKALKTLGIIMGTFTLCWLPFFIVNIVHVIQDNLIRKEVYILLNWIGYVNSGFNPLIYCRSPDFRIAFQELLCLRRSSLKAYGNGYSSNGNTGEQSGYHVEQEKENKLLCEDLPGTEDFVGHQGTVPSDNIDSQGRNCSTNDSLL
Background: qHTS replaces the single test concentration by a dilution series.

In the case of `[O-][n+]1ccc(Cl)cc1`, the Potency result is “inactive”. Same read-out and setting: to `Clc1ccc(C(c2ccccc2Cl)C(Cl)Cl)cc1` (stereo not drawn) belongs “inactive”. For the compound `CC(C)(C)CC(C)(C)c1ccc(Nc2ccc(C(C)(C)CC(C)(C)C)cc2)cc1`, the activation was 6.6% [at 8.39 µM]. For the compound `CN(C)N=Nc1ccccc1`, the Potency entry is “inactive”. Same read-out and setting: to `O=c1[nH]c(=O)n([C@H]2CCCO2)cc1F` belongs “inactive”. Turning to `C/C=C(\C)C(=O)OC/C=C(\C)CCC=C(C)C`, the Potency entry was “inactive”. With `O=C(O)c1cc(=O)c2c(OCC(O)COc3cccc4oc(C(=O)O)cc(=O)c34)cccc2o1`, the Potency entry was “inactive”. On the same count and under the same terms, to `C[Si](C)(C)Cl` belongs “inactive”; to `COC(=O)c1cc(Cl)ccc1NS(=O)(=O)C(F)(F)F`, “inactive”. Same read-out and setting: to `CCC(=O)c1ccc(O)cc1` belongs “inactive”; to `Cc1ccc(N=Nc2c(O)ccc3ccccc23)c(C)c1`, “inactive”; to `CC(=N\O)/C(C)=N/O`, “inactive”. On the same count and under the same terms, the value for `COc1ccc(C(=O)CC(=O)c2ccc(C(C)(C)C)cc2)cc1` was “inactive”; that for `CC(C)Oc1ccc2c(=O)c(-c3ccccc3)coc2c1` was “inactive”; that for `CCCCCCCOC(=O)c1ccccc1C(=O)OCCCCCCC` was “inactive”.

As for `CC(C)CC(O)Cc1ccccc1` (stereo not drawn), the Potency result is “inactive”. On the same count and under the same terms, to `Cc1cccc(C)c1NC(=O)CN1CCCCCC1` belongs “inactive”; to `CS(=O)(=O)O`, “inactive”; to `C(/C=C/C=C/Nc1ccccc1)=Nc1ccccc1`, “inactive”.

Take `OC1OC[C@@H](O)[C@H](O)[C@H]1O` (stereo partly drawn): the Potency result is “inactive”. Turning to `Cc1c(I)c(=O)n(-c2ccccc2)n1C`, the Potency result is “inactive”. On the same count and under the same terms, the value for `CCCCCCCCS(=O)(=O)Cl` was “inactive”. Consider `Clc1ccccc1C(c1ccccc1)(c1ccccc1)n1ccnc1`, for which the Potency entry was “inactive”.

With `COc1cccc(OC)c1C(=O)O`, the Potency entry is “inactive”. Still for that read-out and setting: the value for `Cc1ccc(Nc2ccc(O)c3c2C(=O)c2ccccc2C3=O)cc1` was “inactive”; that for `CC/C=C\C#N` was “inactive”.

Regarding `CCCCCCCCCCCC(=O)OC[C@@H](O)[C@H]1OC[C@H](OCCO)[C@H]1OCCO`, the Potency result was “inactive”.

As for `N=C(N)c1ccc2cc(OC(=O)c3ccc(N=C(N)N)cc3)ccc2c1`, the Potency entry is “inactive”.

As for `N[C@H](C(=O)O)c1ccc(O)cc1`, the activation is 19.3% [at 19 µM].

As to `C=CC(=O)OCCCCCC`, the Potency result was “inactive”.

As for `O=C(O)/C=C/c1ccc(Cn2ccnc2)cc1`, the Potency entry is “inactive”. The same measure, in the same setting: the value for `CCCCOCCCC` was “inactive”.

In the case of `CC(Cl)COP(=O)(OCC(C)Cl)OCC(C)Cl` (stereo not drawn), the Potency result was “inactive”.

For `CCC(C)S` (stereo not drawn), the activation is 11% [at 3.27 µM]. `c1ccc2c(c1)Oc1ccccc1S2`: the Potency result is “inactive”. The same measure, in the same setting: the value for `CCCCCCCCCCCCCCCCC` was “inactive”; that for `C/C(=C(\CCO)SS/C(CCO)=C(\C)N(C=O)Cc1cnc(C)nc1N)N(C=O)Cc1cnc(C)nc1N` was “inactive”; that for `OC[C@H]1O[C@@H](O[C@H]2[C@H](O)[C@@H](O)[C@H](O)O[C@@H]2CO)[C@H](O)[C@@H](O)[C@H]1O` was “inactive”.

In the case of `C=CCCCCCCCCO`, the Potency result is “inactive”. For the compound `c1ccc2c(c1)CCc1ccccc1N2`, the Potency entry is “inactive”. On the same count and under the same terms, to `CCN[C@H]1CN(CCCOC)S(=O)(=O)c2sc(S(N)(=O)=O)cc21` belongs “inactive”; to `Nc1cc([N+](=O)[O-])ccc1Cl`, “inactive”. Same read-out and setting: to `CC(CCO)CCc1ccccc1` (stereo not drawn) belongs “inactive”. For `N[C@@H](CSSC[C@H](N)C(=O)O)C(=O)O`, the activation was -18.9% [at 0.349 µM]. With `CC(=O)Nc1ncc([N+](=O)[O-])s1`, the Potency entry is “inactive”. Still for that read-out and setting: the value for `COC(=O)Nc1ccc(Cl)c(Cl)c1` was “inactive”. On the same count and under the same terms, to `CC1=C(C=O)C(C)(C)CC=C1` belongs “inactive”. Consider `COC(=O)c1ccc2cc(C(=O)OC)ccc2c1`, for which the activation is 21.2% [at 19 µM]. Take `O=C(O)c1cccnc1C(=O)O`: the Potency result is “inactive”. Same read-out and setting: the value for `O=C(c1ccc(Cl)cc1)c1ccc(Cl)cc1` was “inactive”.

Regarding `COC(=O)CC(C(C)=O)C(=O)OC` (stereo not drawn), the Potency entry is “inactive”. On the same count and under the same terms, the value for `C1=COCCC1` was “inactive”; that for `CC[C@]12CCCN3CCc4c(n(c5ccccc45)[C@@](O)(C(=O)OC)C1)[C@@H]32` was “inactive”; that for `CC(CO)CO` was “inactive”. Same read-out and setting: the value for `FC(F)(F)c1ccccc1Cl` was “inactive”. The same measure, in the same setting: the value for `CCO[Si](C)(OCC)OCC` was “inactive”. In the case of `C=CC(C)CCC=C(C)C` (stereo not drawn), the Potency result is “inactive”. Same read-out and setting: to `CC(C)OC(C)C` belongs “inactive”. On the same count and under the same terms, to `CC(=O)/C=C/C1C(C)=CCC(C)C1(C)C` (stereo not drawn) belongs “inactive”. On the same count and under the same terms, the value for `COC(C)(C)CCO` was “inactive”; that for `CCCCCCCCCCCCCCCC` was “inactive”.

In the case of `C=CCCCCCCCCCCC`, the activation is -13.4% [at 8.39 µM]. In the case of `CC(=O)NCc1c(I)c(NC(C)=O)c(I)c(C(=O)O)c1I`, the Potency result is “inactive”.

On to `CCOC(=O)c1c(C)n(C)c2ccc(O)cc12`, for which the Potency result is “inactive”.

Regarding `COc1ccc(C)cc1`, the Potency entry is “inactive”. The same measure, in the same setting: to `CCC/C=C/CO` belongs “inactive”; to `CC(C)COC(=O)c1ccc(N)cc1`, “inactive”.

With `COC(=O)Nc1nc2ccc(Sc3ccccc3)cc2[nH]1`, the Potency result is “inactive”. As to `CS(C)(=O)=O`, the Potency entry is “inactive”. Take `CCCCN(CCO)CCO`: the Potency entry was “inactive”.

For the compound `Cn1cnc2c(F)c(Nc3ccc(Br)cc3Cl)c(C(=O)NOCCO)cc21`, the Potency result is “inactive”.

With `C=CC(C)(O)CC/C=C(\C)CCC=C(C)C` (stereo not drawn), the Potency entry was “inactive”. The same measure, in the same setting: the value for `CC(CCC(=O)O)C(=O)O` (stereo not drawn) was “inactive”.
